Myeloid diff MLP: induction of myeloid progenitor differentiation, primary screen, cell-based, flow cytometry, MLPCN library | ER-HoxA9 myeloid progenitors, lysozyme-GFP differentiation | calls only at 10 µM | actives 1% (n = 360,000) | AID 624256, 2012;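 active = normalized GFP-positive differentiation at or above the plate's own cutoff, the solvent-only control mean plus 3 SD; inconclusive = no clear call, values can overlap the other calls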;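 note: cells exposed to compound for four days before flow analysis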
NPR2 activator: human GC-B receptor activators, primary screen, HEK293 GC-B cells, cGMP TR-FRET, EC30 CNP; Atrial natriuretic peptide receptor 2 (Homo sapiens), P20594; 0% at EC30 CNP, 100% saturating CNP; activation, % at 10 µM; actives 0.11% (n = 370,000);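 active = activation at 10 µM reaching about 35% in either raw or pattern-adjusted values, limit read from the data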
NPR1 activator: GC-A stimulated cGMP production enhancers – HEK293 GC-A cells, cGMP TR-FRET, EC30 ANP, primary screen; 0% at EC30 ANP, 100% saturating ANP; activation, % at 10 µM; actives 0.14% (n = 370,000); in the data active = activation above about 40%
Exocytosis inh: LAMP-1 surface exposure blockers, TALL-104 cells – cell-based, flow cytometry, MLPCN library, primary screen. TALL-104 LAMP-1 surface exposure; cells stimulated with thapsigargin and PMA. inhibition, % at 10 µM. actives 0.66% (n = 360,000). AID 651702, 2012;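 active = inhibition above about 55%, limit read from the data; inconclusive = no clear call, values can overlap the other calls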
* hit, by the source's call. The list is not random: actives were taken first. Their share in the collection is about 1.8%.

For C#CCOCCOCCOCCNc1nc(N2CCN(C(=O)CCCCCCCCCCNC(=O)Cn3cc(C[C@@H](C)O)nn3)CC2)nc(N2CCN(C(=O)CCCCCCCCCCNC(=O)[C@H](CCCN=C(N)N)n3cc(C[C@@H](C)CC)nn3)CC2)n1 the results were Myeloid diff MLP inactive and Exocytosis inh 16.
For CCCCCC1C(C(=O)OCC)C(=O)NC1(C(=O)OCC)C(=O)OCC (centres undefined) the results were Myeloid diff MLP inactive, NPR2 activator -5, NPR1 activator -10 and Exocytosis inh 95*.
For O=C(NCCc1ccccc1)C1Cc2c(-c3ccc4c(c3)OCO4)ccnc2O1 (centres undefined) the results were Myeloid diff MLP inactive, NPR2 activator -3, NPR1 activator -4 and Exocytosis inh 20.
Screening Cc1cccc(C)c1-n1nnnc1C1c2ccccc2C(=O)N1CCOc1ccccc1 (centres undefined) returned Myeloid diff MLP inactive, NPR2 activator 4, NPR1 activator -4 and Exocytosis inh 6.
CCC(=O)c1cn(/C(=C\C(=O)OC(C)(C)C)CCC(OC)OC)cc1CC was read as Myeloid diff MLP active, NPR2 activator 0, NPR1 activator -5 and Exocytosis inh 10.
`Cc1nc2c(cnn2-c2ccccc2Cl)c(=O)n1-c1ccc(N2CCC(C)CC2)cc1` gave Myeloid diff MLP active, NPR2 activator 1, NPR1 activator -4 and Exocytosis inh 3.
`COc1cccc(NC(=O)Nc2nc3ncccn3c2-c2ccc(F)c(F)c2)c1` gave NPR2 activator 4 and NPR1 activator -1.
CCOC(=O)N1CCN(C(=O)CSc2ccc3nnc(-c4ccncc4)n3n2)CC1 was read as Myeloid diff MLP inactive, NPR2 activator -2, NPR1 activator 4 and Exocytosis inh -1.
`COc1ccc(S[C@]2(C(=O)N3CCOCC3)CC(=O)N(c3ccc(OC)cc3)[C@@H]2c2ccc(OC)cc2)cc1` gave NPR2 activator -7 and NPR1 activator -7.
Cc1cccn2c(=O)c3cc(C(=O)NCCN4CCOCC4)n(C)c3nc12 was read as Myeloid diff MLP active, NPR2 activator -3, NPR1 activator 5 and Exocytosis inh 1.
`O=[N+]([O-])c1cccc(Nc2c([N+](=O)[O-])ccc3nonc23)c1` gave Myeloid diff MLP active, NPR2 activator 1, NPR1 activator -2 and Exocytosis inh -10.
For COc1cc(N2CCCC2)c(OC)cc1/C=C(/C#N)c1ccc(F)cc1 the results were NPR2 activator -3, NPR1 activator -5 and Exocytosis inh -4.
For O=C(/C(=C/c1cccnc1)n1ccnc1)c1ccc(Cl)cc1Cl the results were Myeloid diff MLP inactive, NPR2 activator -5, NPR1 activator -11 and Exocytosis inh 96*.
CCc1ccccc1NC(=O)Cn1nnc(-c2cccs2)n1 was read as Myeloid diff MLP inactive, NPR2 activator 4, NPR1 activator -1 and Exocytosis inh 1.
For Cc1ccc(-n2c(C)nc3c(cnn3-c3ccccc3Cl)c2=O)cc1C the results were Myeloid diff MLP inactive, NPR2 activator 7, NPR1 activator 5 and Exocytosis inh 0.
CS(=O)(=O)Nc1ccccc1C(=O)Nc1ccc2c(c1)OCCO2 was read as Myeloid diff MLP active, NPR2 activator 6, NPR1 activator 7 and Exocytosis inh 0.
COCCNC(=O)C1(C)CCCN(C(=O)c2ccccc2)C1 (centres undefined) was read as Myeloid diff MLP inactive, NPR2 activator 5, NPR1 activator 4 and Exocytosis inh -8.
NC(c1csc(NC(=O)c2cccc(OC(F)(F)F)c2)n1)c1ccccc1Cl (centres undefined) was read as Myeloid diff MLP active, NPR2 activator 0, NPR1 activator -5 and Exocytosis inh 23.
CCOc1ccc(N(CC(=O)N2CCc3ccccc32)S(=O)(=O)c2c(C)noc2C)cc1 was read as Myeloid diff MLP active, NPR2 activator -13, NPR1 activator -2 and Exocytosis inh -3.
Oc1ccc(C[C@H]2CN([C@@H](Cc3cccc(O)c3)CN3CCC[C@@H]3CN3C(=S)NC[C@@H]3Cc3ccccc3)C(=S)N2CC2CCCCC2)cc1 was read as Myeloid diff MLP active, NPR2 activator -1, NPR1 activator -2 and Exocytosis inh 25.
For CSCC[C@H](NC(=O)Nc1cccc(Br)c1)C(=O)O the results were Myeloid diff MLP active, NPR2 activator 0, NPR1 activator 1 and Exocytosis inh -4.
`O=C(Nc1ccc(F)cc1)OC[C@@H]1CSCCS(=O)(=O)N1` gave NPR2 activator 4 and NPR1 activator -1.
Cc1ccc(Cc2c(-c3ccc(Cl)cc3)nc3cc(C)ccn23)cc1 was read as Myeloid diff MLP inactive, NPR2 activator 48*, NPR1 activator 36 and Exocytosis inh 6.
For Cc1cc(C)c(S(=O)(=O)N2CCN(C(=O)c3cc(=O)[nH]c4ccccc34)CC2)c(C)c1 the results were Myeloid diff MLP inactive, NPR2 activator 5, NPR1 activator -3 and Exocytosis inh -2.
For Cc1cccc(NC(=O)Cn2nnc(-c3cccs3)n2)c1C the results were Myeloid diff MLP active, NPR2 activator 0, NPR1 activator 5 and Exocytosis inh 2.
Screening CCOC(=O)[C@]12CCCC=C1N(CCC1=CCCCC1)C(=O)[C@H](CC(=O)NCC13CC4CC(CC(C4)C1)C3)C2 returned Myeloid diff MLP inactive, NPR2 activator 5, NPR1 activator 3 and Exocytosis inh 5.
`COc1ccc(C(=O)Nc2ccc(N3CCCCCC3)cc2)cc1S(=O)(=O)N1CCOCC1` gave Myeloid diff MLP inactive, NPR2 activator 0, NPR1 activator -3 and Exocytosis inh 4.
`CCOC(=O)c1sc2nc(CC(=O)OC)nc(NCc3ccco3)c2c1C` gave Myeloid diff MLP active, NPR2 activator 0, NPR1 activator 8 and Exocytosis inh 0.
Screening O=c1cnn(Cc2c(Cl)cccc2Cl)c2ccccc12 returned Myeloid diff MLP active, NPR2 activator -1, NPR1 activator -3 and Exocytosis inh -4.
`Cc1nc(Nc2ccc(C(=O)O)cc2)nc(Nc2ccc(C(=O)O)cc2)c1[N+](=O)[O-]` gave Myeloid diff MLP inactive, NPR2 activator 11, NPR1 activator 11 and Exocytosis inh 14.
Screening CC1CCC(C(C)C)C(OC(=O)Cn2c(-c3ccc(Br)cc3)[n+](C)c3ccccc32)C1 (centres undefined) returned Myeloid diff MLP inactive, NPR2 activator -13, NPR1 activator -43 and Exocytosis inh 29.
Cc1ccsc1-c1cc2nc(Nc3ccc(F)cc3)n(C)c(=O)c2s1 was read as Myeloid diff MLP inactive, NPR2 activator -5, NPR1 activator -7 and Exocytosis inh -3.
Cc1ccc(-c2nnn(CC(=O)N(CC(=O)NC3CCCC3)c3cnc4ccccc4c3)n2)o1 was read as Myeloid diff MLP active, NPR2 activator 0, NPR1 activator -1 and Exocytosis inh -3.
`Cc1ccc(OCCN2CCC2(C)C(=O)NCc2ccc(C(F)(F)F)cc2)cc1` (centres undefined) gave Myeloid diff MLP inactive, NPR2 activator 3, NPR1 activator -7 and Exocytosis inh 1.

Screening results as filed in PubChem BioAssay.
